Test systems include T-47D breast; BT-549 breast; MDA-MB-435 melanoma; MCF7 breast; HCT-116 colon; HCC-2998 colon; KM12 colon; SW-620 colon.
What all share (experiment): NCI-60 one-dose screen, 48 h (100 = growth as untreated, 0 = no growth, -100 = all killed)
Holding throughout (details): 10 µM unless noted

This is an account of results in PubChem BioAssay (NCI).

The structures appear in SMILES notation. Compounds without any hit were thinned out: in the full panel of roughly 83,000, 20% have a hit.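 96-well plates, one dose, 48 hours. Percent growth reported; active if below 10.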 Unmarked numbers belong to inactive results. Active and inactive are the calls of the source.

`O=C1NC(=Nc2ccc(Cl)cc2)S/C1=C\c1cn(-c2ccccc2)nc1-c1ccccc1`: the growth in the test on T-47D breast was 47.4%; in the test on BT-549 breast, 84.3%; in the test with MDA-MB-435 melanoma it was 90.1%; in the test on MCF7 breast it was 69.1%; in the test on HCT-116 colon, 63.8%; with HCC-2998 colon it was 100%. In the test with KM12 colon, the growth is 97.5%.
Turning to `C=CC(=O)Nc1cccc(Oc2nccc(Nc3nnc(C4CC4)s3)n2)c1`, the growth in the test on T-47D breast was 95%; with BT-549 breast it was 101%; with MDA-MB-435 melanoma, 99.5%; with SW-620 colon, 93.3%; in the test on MCF7 breast, 82%; in the test on HCT-116 colon, 101%. Besides, the growth in the test with KM12 colon is 97.5%.
Turning to `COc1cc(C2CC(=O)Nc3c2c(C)nn3-c2nc3ccccc3[nH]2)cc2c1OCC(=O)N2` (configuration not stated), the growth is 83.6% with T-47D breast; 65.9% in the test with BT-549 breast; 48.5% with MDA-MB-435 melanoma; 52.4% in the test on SW-620 colon; 56.9% in the test on MCF7 breast; 107% with HCT-116 colon. The growth in the test on KM12 colon is 70.8%.
In the case of `COc1ccc(C2=NN(C(=O)c3cc(OC)c(OC)c(OC)c3)C(c3ccc(Cl)cc3)C2)cc1OC` (configuration not stated), the growth with T-47D breast was 24.6%; in the test with BT-549 breast it was 49.9%; with MDA-MB-435 melanoma, -43.3% (active); in the test on SW-620 colon, 30.1%; in the test on MCF7 breast, 18.7%; in the test on HCT-116 colon, 10.6%. Further, the growth with KM12 colon was 15.9%.
On to `N#Cc1c(-c2ccccc2)cc(-c2ccc(Nc3nc(Nc4ccc(F)cc4)nc(Nc4ccc(F)cc4)n3)cc2)nc1N`, for which the growth was 77% in the test with T-47D breast; 101% in the test with BT-549 breast; 105% in the test on MDA-MB-435 melanoma; 84.3% with MCF7 breast; 70.7% with HCT-116 colon; 51.8% in the test on HCC-2998 colon. Further, the growth in the test with KM12 colon was 95.3%.
Regarding `O=C1Nc2ccccc2/C1=C/c1cn(C(=O)c2c(Cl)cccc2Cl)c2ccccc12`, the growth in the test on T-47D breast was 47.7%; in the test with BT-549 breast it was 51.7%; in the test on MDA-MB-435 melanoma, 85.7%; in the test on SW-620 colon it was 45.5%; in the test with MCF7 breast, 22.9%; with HCT-116 colon it was 26.1%. Also, the growth in the test with KM12 colon is 54.8%.
For the molecule `COc1cccc(-c2nc3sccn3c2-c2ccnc(NCCNS(=O)(=O)c3cccc(F)c3)c2)c1`, the growth was -2.17% (active) in the test with T-47D breast; -6.02% (active) with BT-549 breast; 43.8% in the test on MDA-MB-435 melanoma; 37.7% with MCF7 breast; 24.5% in the test with HCT-116 colon; 52% in the test with HCC-2998 colon. Besides, the growth with KM12 colon is 27.3%.
For `N#Cc1nc2c(S(=O)(=O)c3ccc(Cl)cc3)c(N)n(Nc3cccc(Cl)c3)c2nc1C#N`, the growth is 53.5% with T-47D breast; 47.8% with BT-549 breast; 53% with MDA-MB-435 melanoma; 58.5% in the test with MCF7 breast; 32.9% in the test with HCT-116 colon; 82.3% in the test with HCC-2998 colon. For the same molecule, in the test on KM12 colon, the growth was 64.3%.
Regarding `COc1ccc(C2C(c3nn[nH]n3)=C(N)Oc3c2ccc2ccccc32)cc1` (configuration not stated), the growth in the test on T-47D breast was 64.4%; in the test with BT-549 breast it was 72%; in the test with MDA-MB-435 melanoma it was -26.6% (active); with MCF7 breast, 33.1%; with HCT-116 colon, 55.7%; in the test on HCC-2998 colon, 97.7%. The growth in the test with KM12 colon was 50.2%.
On to `COc1c(CCC[P+](c2ccccc2)(c2ccccc2)c2ccccc2)cc2c(c1OC)OCO2`, for which the growth in the test with T-47D breast was 2.54% (active); in the test on BT-549 breast, 11.5%; in the test with MDA-MB-435 melanoma, 2.57% (active); with SW-620 colon, 13.1%; with MCF7 breast, 2.19% (active); in the test with HCT-116 colon, 5.97% (active). Moreover, the growth with KM12 colon is 4.98% (active).
In the case of `CC(=O)n1c(-c2ccc(Cl)cc2)nc2c(c1=O)C(c1ccc(Cl)cc1)c1sc3c(Cl)cccc3c1O2` (configuration not stated), the growth is -2.51% (active) in the test on T-47D breast; -7.92% (active) in the test with BT-549 breast; -19.6% (active) in the test on MDA-MB-435 melanoma; -11.1% (active) in the test on SW-620 colon; 5.59% (active) in the test with MCF7 breast; -45.9% (active) in the test on HCT-116 colon. In addition, in the test on KM12 colon, the growth was -17.4% (active).
On to `O=C(Nc1ccc(Cl)cc1)Nc1ccc(Cl)c(C(F)(F)F)c1`, for which the growth with T-47D breast was -5.38% (active); in the test on BT-549 breast, 14.4%; in the test with MDA-MB-435 melanoma it was -5.12% (active); in the test with MCF7 breast, 9.91% (active); in the test on HCT-116 colon, 2.77% (active); in the test on HCC-2998 colon, -34.8% (active). Moreover, in the test on KM12 colon, the growth is 3% (active).
Take `COc1ccc2c(c1)C(=O)/C(=C/c1cccc(OCC(=O)Nc3nc(C)c(C)s3)c1)O2`: the growth was -6.43% (active) in the test with T-47D breast; -81.9% (active) with BT-549 breast; 15.3% with MDA-MB-435 melanoma; -76.9% (active) in the test with SW-620 colon; 40.5% in the test with MCF7 breast; -96.5% (active) with HCT-116 colon. The growth with KM12 colon was 9.4% (active).
Regarding `COc1ccc(C(=O)Nn2c(NCC(=O)N3c4ccccc4Sc4ccccc43)nnc2-c2ccc(O)cc2)cc1`, the growth was 106% in the test with T-47D breast; 96.5% in the test on BT-549 breast; 102% in the test on MDA-MB-435 melanoma; 104% with SW-620 colon; 111% with MCF7 breast; 101% in the test with HCT-116 colon. Moreover, the growth in the test on KM12 colon is 109%.
In the case of `CCOP(=O)(OCC)C1CP(=O)(c2ccccc2)CC(C)=C1Cl` (configuration not stated), the growth is 102% with T-47D breast; 129% in the test on BT-549 breast; 110% with MDA-MB-435 melanoma; 105% in the test with SW-620 colon; 102% in the test on MCF7 breast; 91.5% in the test with HCT-116 colon. The growth in the test with KM12 colon was 109%.
As to `Cc1ccc(C2SCC(=O)N2Cc2ccccc2)cc1` (configuration not stated), the growth with T-47D breast is 95.2%; with BT-549 breast it was 99%; with MDA-MB-435 melanoma, 95.4%; in the test on SW-620 colon it was 107%; in the test on HCT-116 colon, 94.2%; in the test on HCC-2998 colon, 90.7%. Moreover, the growth in the test on KM12 colon was 102%.
With `COc1ccc(-c2csc(C3=C(O)CN(C(C)C)C3=N)n2)cc1OC`, the growth was 91.4% with T-47D breast; 112% in the test on BT-549 breast; 116% in the test on MDA-MB-435 melanoma; 129% in the test on MCF7 breast; 96.3% in the test with HCT-116 colon; 116% in the test on HCC-2998 colon. Further, the growth in the test with KM12 colon is 99.6%.
For `CCN(CC)c1ccc(C(=O)c2ccc(N(CC)CC)cc2)cc1`, the growth was 20.1% with T-47D breast; 4.9% (active) in the test on BT-549 breast; 0.459% (active) with MDA-MB-435 melanoma; 26.4% with SW-620 colon; 13.5% in the test with MCF7 breast; 10.2% in the test on HCT-116 colon. For the same molecule, the growth with KM12 colon is 25.1%.
On to `COc1ccc(-c2cc(-c3cc(OC)c(OC)c(OC)c3)c(C#N)c(N3CCOCC3)n2)cc1O`, for which the growth in the test on T-47D breast was 78.3%; in the test on BT-549 breast, 48.3%; with MDA-MB-435 melanoma, 28.3%; in the test on SW-620 colon, 23.1%; in the test with MCF7 breast it was 36.2%; with HCT-116 colon it was 49.1%. Also, the growth in the test with KM12 colon was 17.4%.
Consider `c1cc2ccc3cc2cc1CNCCOCCNCc1ccc2ccc(cc2c1)CNCCOCCNC3`, for which the growth in the test on T-47D breast was -23.8% (active); with BT-549 breast, 99.6%; with MDA-MB-435 melanoma it was -90.2% (active); in the test on MCF7 breast, -17.1% (active); with HCT-116 colon, -4.41% (active); with HCC-2998 colon, -57.4% (active). Moreover, in the test on KM12 colon, the growth is -39% (active).
`CC(C)=C[C@@H]1c2c(c3ccccc3n(C)c2=O)O[C@H]2c3c(c4ccccc4n(C)c3=O)OC(C)(C)[C@@H]12`: the growth was 57.7% in the test on T-47D breast; 54.7% in the test on BT-549 breast; 83.9% with MDA-MB-435 melanoma; 89.9% with SW-620 colon; 69.8% with MCF7 breast; 81.6% in the test on HCT-116 colon. Moreover, the growth in the test on KM12 colon is 89.1%.
On to `COc1ccc(C(=O)/C=C/c2c(C(F)(F)F)nc3sccn23)cc1OC`, for which the growth in the test with T-47D breast is -16.9% (active); in the test on BT-549 breast, 11.3%; in the test with MDA-MB-435 melanoma, 3.47% (active); in the test on MCF7 breast, 7.83% (active); with HCT-116 colon it was 6.66% (active); in the test with HCC-2998 colon, 31.4%. For the same molecule, in the test on KM12 colon, the growth is 11.2%.
For the molecule `CC1(C)CC(=O)C2=C(C1)N(c1ccc(OC(F)(F)F)cc1)C(N)=C(C#N)C2c1ccc(Cl)cc1` (configuration not stated), the growth with T-47D breast was 79.1%; with BT-549 breast it was 109%; with MDA-MB-435 melanoma it was 93.1%; with MCF7 breast, 86%; in the test on HCT-116 colon it was 68.4%.
On to `Cc1ccc(Cl)cc1NC(=O)c1cc2ccccc2cc1O`, for which the growth is -12.1% (active) in the test on T-47D breast; -15.6% (active) in the test with BT-549 breast; -7.31% (active) in the test on MDA-MB-435 melanoma; -1.12% (active) with SW-620 colon; -21.5% (active) with MCF7 breast; -10.7% (active) with HCT-116 colon. In the test with KM12 colon, the growth is -29.4% (active).
Take `NC[C@H](O)c1ccc(O)c(O)c1`: the growth was 110% in the test with T-47D breast; 88.7% with BT-549 breast; 109% with MDA-MB-435 melanoma; 105% in the test with SW-620 colon; 110% in the test with MCF7 breast; 95.6% with HCT-116 colon. Further, in the test with KM12 colon, the growth was 103%.
On to `OC(COc1ccccc1Cl)COc1ccccc1Cl`, for which the growth is 97.1% with T-47D breast; 86.6% in the test with BT-549 breast; 94.8% in the test on MDA-MB-435 melanoma; 97.9% in the test with SW-620 colon; 94.8% in the test on MCF7 breast; 90.9% in the test with HCT-116 colon. Also, in the test with KM12 colon, the growth is 99.2%.
As for `CCCCCCCCCCN(CCCCCCCCCC)CC(=O)c1ccc2cc(Br)c3ccccc3c2c1`, the growth is 72.1% in the test on T-47D breast; 72% with BT-549 breast; 33.3% in the test on MDA-MB-435 melanoma; -94.2% (active) in the test on SW-620 colon; 99% in the test on MCF7 breast; -22.8% (active) in the test with HCT-116 colon. For the same molecule, the growth with KM12 colon is -13.9% (active).
